Source: PubChem BioAssay
TSHR agonist: qHTS Assay for Agonists of the Thyroid Stimulating Hormone Receptor; AID 926, 2007; 0.48% of 73,000 active; HEK293-CNG-TSHR cells (CNG channel as cAMP sensor), membrane potential dye, cAMP; Potency, µM (titrated, usually from 57.1 µM), without a hit: at the highest dose activation, hits mostly activators; active = well fitted activation curve with a large enough effect in the main read-out, with a control signal flat, not every such curve was filed as active; inconclusive = small, poorly fitted or top-dose-only effect, or a change in a side signal; inactive = no such curve, though single readings can be large or run the other way; % of control where 0% means no effect;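 note: the control signal comes from parental cells without the receptor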
Target sequence (P16473 whole entry, looked up): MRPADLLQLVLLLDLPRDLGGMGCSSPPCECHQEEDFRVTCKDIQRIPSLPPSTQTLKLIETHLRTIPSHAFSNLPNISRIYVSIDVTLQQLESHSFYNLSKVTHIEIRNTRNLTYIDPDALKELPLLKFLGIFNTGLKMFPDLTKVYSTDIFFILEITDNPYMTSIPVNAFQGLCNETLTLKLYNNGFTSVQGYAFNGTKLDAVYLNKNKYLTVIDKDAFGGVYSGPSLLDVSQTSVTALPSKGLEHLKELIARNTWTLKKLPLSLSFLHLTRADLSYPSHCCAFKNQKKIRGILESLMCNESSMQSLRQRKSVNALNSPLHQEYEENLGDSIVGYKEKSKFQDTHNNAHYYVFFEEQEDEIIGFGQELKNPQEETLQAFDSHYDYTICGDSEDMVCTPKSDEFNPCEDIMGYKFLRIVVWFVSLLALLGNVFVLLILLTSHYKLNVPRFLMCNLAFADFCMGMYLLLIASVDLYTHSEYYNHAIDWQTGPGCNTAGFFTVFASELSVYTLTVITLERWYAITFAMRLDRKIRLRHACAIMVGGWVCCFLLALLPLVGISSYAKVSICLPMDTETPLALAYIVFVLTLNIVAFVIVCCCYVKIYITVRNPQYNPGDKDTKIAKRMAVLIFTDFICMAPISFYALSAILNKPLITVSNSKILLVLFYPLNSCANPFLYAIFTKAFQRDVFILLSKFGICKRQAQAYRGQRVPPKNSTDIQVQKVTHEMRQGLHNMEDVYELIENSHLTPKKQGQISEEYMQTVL
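cAMP rise detected as CNG-channel membrane depolarization by fluorescent dye (emission 590 nm), 30 min after compound, following 60 min dye loading containing 100 uM RO 20-1724 at room temperature. Cells: TSHR/CNG HEK 293, with parental CNG HEK 293 as control.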
HEK293 cAMP ctrl: qHTS Assay for Agonists of the Thyroid Stimulating Hormone Receptor: Activators of Intracellular cAMP Concentrations in Parental HEK 293; 2.5% of 73,000 active; Potency, µM (doses to about 57.1 µM), without a hit: top-dose activation, hits mostly activators; parental HEK293 CNG cAMP sensor, membrane potential fluorescence; active = well fitted activation curve with a large enough effect; inconclusive = small, poorly fitted or top-dose-only effect; inactive = no such curve, though single readings can be large or run the other way; note: % of control where 0% means no effect; nearly all actives have a fitted effect of over 55% in size
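Parental HEK 293 cells stably expressing a cAMP-gated CNG channel were loaded with membrane potential dye containing 100 uM RO 20-1724 for 60 min. Compound added for 30 min; depolarization read as fluorescence intensity at 590 nm.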
* hit, by the source's call; ? = inconclusive; / = no result given; ! = not active in a repeat; [ ] = another dose, or the depositor's remark. This is a sample that favours compounds with a hit; in the whole collection about 2.9% have one here. Potency is the fitted concentration of half-maximal effect.

SMILES	TSHR agonist	HEK293 cAMP ctrl
CC1Cc2nc(SCC(=O)Nc3ccc4c(c3)OCCO4)n(C)c(=O)c2S1 (stereo unspecified)	7.2%	13.3%
O=C(COC(=O)CCOc1ccccc1)NCc1ccco1	-3.0%	-4.4%
N#Cc1nc(-c2ccco2)oc1N1CCN(c2cccc(Cl)c2)CC1	?	20µM*
Cc1ccc(C(c2nnnn2CCc2ccccc2)N2CCSCC2)cc1 (stereo unspecified)	?	20µM*
COc1ccc2c(c1)c(=O)c(Br)c(C)n2Cc1ccccc1	?	31.6µM*
CCn1c(SCC(=O)N2CCN(c3ccc(Cl)cc3)CC2)nc2ccccc2c1=O	8.3%	4.8%
CCCCCS(=O)(=O)CCCCCCCCCCn1c(-c2ccc(O)cc2)c(C)c2cc(O)ccc21	15.2%	14.7%
CCCCCCCN	-12.3%	14.4%
Cc1cccc(-c2nc(CS(=O)CC(=O)N3CCc4ccccc4C3)c(C)o2)c1 (stereo unspecified)	8.0%	14.8%
N[C@@H](Cc1[nH]nc2ccccc12)C(=O)O	2.6%[11.4 µM]	13.9%[11.4 µM]
Cc1n[nH]c(C)c1S(=O)(=O)N1CCCC(C(=O)NC2CCCCC2)C1 (stereo unspecified)	?	10µM*
CN1/C(=C\C(=O)COc2ccc3c(c2)OCO3)C(C)(C)c2ccccc21	?	31.6µM*
Cc1ccc2nc(-c3ccc(N)cc3)sc2c1S(=O)(=O)O	6.9%	11.7%
C[C@@]12CCC(=O)C=C1CC[C@H]1[C@@H]2[C@@H](O)C[C@]2(C)[C@@H]1CC[C@@]2(O)C(=O)CO	0.9%[11.4 µM]	-3.3%[11.4 µM]
O=C(O)C1CC(=O)N(CCC23CC4CC(CC(C4)C2)C3)C(=Nc2ccccc2)S1 (stereo unspecified)	5.1%	3.3%
O=C(O)c1ccccc1C(=O)Nc1cc2c(cc1Br)-c1ccccc1C2=O	-8.9%[11.4 µM]	-18.8%[11.4 µM]
CC(=O)OC[C@@H]1O[C@@H](Oc2cc(OC(C)=O)c3c(=O)cc(-c4ccc(OC(C)=O)c(OC(C)=O)c4)oc3c2)[C@H](OC(C)=O)[C@H](OC(C)=O)[C@@H]1OC(C)=O	-2.8%	-15.5%
CCCCCCCCCCCCC/C=C\[C@H](O)[C@H](N)CO	3.3%	-3.6%
NC(=O)c1nsc(C(=O)N(CCc2ccccc2)C(C(=O)NC2CCCC2)c2ccco2)c1N (stereo unspecified)	?	6.31µM*
Cc1cc(N2CCCCC2)nc(SCc2ccc(C#N)cc2)n1	?	31.6µM*
Cc1cc(C)nc(N2CCN(c3nc(C)nc4c3oc3ccccc34)CC2)n1	14.5%	5.1%
COc1ccc(C(C)=O)cc1CSc1nc2ccccc2o1	?	25.1µM*
CCN(CC)S(=O)(=O)c1ccc(F)cc1	-6.2%	6.0%
CCC(=O)N1CCN(c2ccccc2NC(=O)COc2cccc(C)c2)CC1	?	20µM*
CCOC(=O)CCN1C(=O)[C@H]2[C@H]3[C@H](O)[C@H](O)C/C(=N/OCc4ccccc4)[C@H]3CC[C@@H]2C1=O	7.6%[11.4 µM]	7.7%[11.4 µM]
SMILES	TSHR agonist	HEK293 cAMP ctrl
COC(=O)NC(CC(C)=O)c1ccccc1 (stereo unspecified)	-2.3%[11.4 µM]	1.7%[11.4 µM]
Cc1cccc(OCC(=O)Nc2ccccc2N2CCN(C(=O)C(C)C)CC2)c1C	?	1.58µM*
C[C@@H](C(=O)NCC1CC1)[C@H]1C[C@]1(C)[C@H](NC(=O)OCc1ccccc1)c1ccccc1	?	10µM*
c1ccc(-c2nnn(C34CC5CC(CC(C5)C3)C4)n2)cc1	31.6µM*	19.0%
C[C@@H](C(=O)N[C@@H](CO)Cc1ccccc1)[C@H]1C[C@]1(C)[C@H](NC(=O)OCc1ccccc1)c1ccccc1	?	10µM*
COc1ccc2[nH]cc(CCNc3ncncc3-c3ccccc3CN(C)C)c2c1	0.6%	8.7%
COC(=O)C(C(=O)OC)C1O[C@@]23COCCC2(C)C3c2ccccc21 (stereo partly specified)	18.6%[11.4 µM]	8.6%[11.4 µM]
COc1ccc(Cc2nnc(SCC(=O)c3ccc(OC)cc3)o2)cc1	?	31.6µM*
Cn1c(CNc2nc3ccccc3n2C)nc2ccccc21	10.3%	5.5%
CCC(C)Sc1nc2c(c(=O)[nH]c(=O)n2C)n1CCc1ccccc1 (stereo unspecified)	?	31.6µM*
COc1cccc(-n2c(SCC(=O)O)nnc2-c2cccnc2)c1	-4.1%	-5.8%
Cc1ccc(C(=N)c2ccccc2Cc2cccc3ccccc23)c2ccccc12	2.7%[11.4 µM]	9.1%[11.4 µM]
Cc1ccc(OC[C@H](O)[C@H](C)NC(C)C)c2c1CCC2	?	39.8µM*!
COc1ccc2c(c1)c(CC(=O)O)c(C)n2C(=O)c1ccc(Cl)cc1	-6.0%	-20.9%
CC(C)(C)c1c2c(c(C(C)(C)C)c3c1OCN(Cc1ccccc1)C3)OCN(Cc1ccccc1)C2	7.1%[11.4 µM]	-6.8%[11.4 µM]
C[C@H](NCCN(C)C)[C@@H]1CCC2C3CCc4cc(O)ccc4[C@H]3CCC21C (stereo partly specified)	8.1%[11.4 µM]	-3.6%[11.4 µM]
COC(=O)c1ccc2c(=O)n(C3CCCCC3)c(SCC#N)nc2c1	?	20µM*
COc1cccc(Cn2c(=O)cnc3cnc(Oc4ccccc4)nc32)c1	1.6%	12.3%
c1cc(N2CCCC2)ccc1C(c1nnnn1C1CCCCC1)N1CCOCC1 (stereo unspecified)	10.3%	27.1%
COc1ccc(-c2cc(C(F)(F)F)nc(SCC(=O)NCc3ccco3)n2)cc1OC	67.4%	21.5%
COc1ccc(-n2c(=O)cnc3cnc(N(C)C)nc32)cc1	11.9%	14.6%
O=C(O)C1CC2(C1)CC(C(=O)O)C2 (stereo unspecified)	1.1%[11.4 µM]	10.3%[11.4 µM]
NC(=O)c1ccc(-c2ccc(Br)cc2)o1	4.6%	-2.0%
CCCCNc1nc2ccccc2n1CC(=O)N1CCc2ccccc2C1	?	2µM*
CC(/C(O)=C(\C#N)c1nc2ccccc2n1C)N1C(=O)c2ccccc2C1=O (stereo unspecified)	1.0%	-1.8%
SMILES	TSHR agonist	HEK293 cAMP ctrl
O=S(=O)(c1ccc(S(=O)(=O)N2CCCC2)cc1)N1CCCCCC1	-4.4%	2.6%
CCOC(=O)c1sc(NC(=O)CSc2nnnn2-c2ccc(C)c(C)c2)nc1C	19.1%	26.8%
CNCCCC1c2ccccc2C=Cc2ccccc21	-4.8%[25.6 µM]	-1.0%[25.6 µM]
CC(=O)O[C@@H]1CC[C@]2(C)[C@H]3CC[C@]4(C)[C@H](C[C@H]5CCCC[C@@]54C(C)=O)[C@@H]3CC(=O)[C@@]2(O)C1	-0.9%	-4.4%
N/N=C1/c2ccccc2N[C@H]1OC(=O)Nc1ccccc1	-11.0%[11.4 µM]	-9.2%[11.4 µM]
O=C(O)CCC(=O)Nc1ccccc1N1CCOCC1	8.3%	0.5%
CN(Cc1ccccc1)Cc1nc2c(c(=O)n(C)c(=O)n2C)n1Cc1ccc(Cl)cc1	-5.2%	0.7%
CC1CN(S(=O)(=O)c2cn(C)c(=O)n(C)c2=O)CC(C)O1 (stereo unspecified)	39.8µM*	23.1%
CC1CCC2C(=O)N3C(CCC(C)C3c3ccc(-c4ccco4)cc3)C(=O)N2C1c1ccc(-c2ccco2)cc1 (stereo unspecified)	-2.5%[11.4 µM]	5.9%[11.4 µM]
Clc1ccc(/C=C\c2nc(Cl)c(-c3ccc(Cl)cc3)c(Cl)n2)cc1	1.6%[11.4 µM]	8.6%[11.4 µM]
COC(=O)[C@H](N)Cc1ccc(Cl)cc1	7.3%	13.6%
CCCCn1c(SCc2nnc(-c3ccccc3)o2)nc2c1c(=O)n(C)c(=O)n2C	?	25.1µM*
Cc1cccc(NS(=O)(=O)c2ccc(Cl)c(C(=O)O)c2)c1	3.6%	-5.1%
CC(C)S	-1.1%	12.2%
